BAZ2B inh: qHTS Assay for Inhibitors of BAZ2B; AlphaScreen BAZ2B-H3K14Ac peptide displacement; 360,000 tested, 4.4% active; AID 504333, 2011; Potency, µM (titrated, usually from 114 µM), without a hit: at the top dose activity change, negative = inhibition, actives largely listed as inhibitors; Bromodomain adjacent to zinc finger domain protein 2B (Homo sapiens), Q9UIF8; note: % is set by controls: 0 for no effect and ±100 for the full control effect; nearly all actives have a fitted effect of over 60% in size
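In this displacement format the biotinylated H3(5-23) peptide acetylated at Lys14 serves as ligand at 50 nM, with BAZ2B at 50 nM in PBS pH 7.4 containing 0.01% Tween-20. Donor and acceptor beads are 10 ug/mL final.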
VDR inhibitor: Inhibitors of the vitamin D receptor (VDR): qHTS; 400,000 tested, 0.93% active; VDR-SRC2-3 peptide fluorescence polarization, 2 h; AID 504847, 2011; Potency, µM, inactives show max response, negative = inhibition, hits mostly inhibitors; note: % is set by controls: 0 for no effect and ±100 for the full control effect
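After 23 nl compound addition and a short centrifugation, plates sat for 2 hours at ambient temperature; polarization of fluorescence then indicated loss of VDR binding to peptide SRC2-3.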
JMJD2A Tudor: qHTS Assay for Inhibitors of JMJD2A-Tudor Domain; Lysine-specific demethylase 4A (Homo sapiens), O75164; AlphaScreen JMJD2A-Tudor / H3K4me3 peptide binding; Potency, µM (highest dose often 114 µM), inactives show at the top dose activity change, negative = inhibition, most hits filed as inhibitors; 390,000 tested, 4.4% active; note: % is set by controls: 0 for no effect and ±100 for the full control effect; nearly all actives have a fitted effect of over 50% in size
HP1b chromo inh: HTS for Inhibitors of HP1-beta Chromodomain Interactions with Methylated Histone Tails; Chromobox protein homolog 1 (Homo sapiens), P83916; AlphaScreen HP1-beta / biotin-H3K9me3 peptide binding; Potency, µM (highest dose often 114 µM), without a hit: at the top dose activity change, negative = inhibition, usual class: inhibitors; 390,000 tested, 0.56% active; AID 540317, 2011; note: nearly all actives have a fitted effect of over 70% in size
Target sequence (P83916 whole entry, looked up): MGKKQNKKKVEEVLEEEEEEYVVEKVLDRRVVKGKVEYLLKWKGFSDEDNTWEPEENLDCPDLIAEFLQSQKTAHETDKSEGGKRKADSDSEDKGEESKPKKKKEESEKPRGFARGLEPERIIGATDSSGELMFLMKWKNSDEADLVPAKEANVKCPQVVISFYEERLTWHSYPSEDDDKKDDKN
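Compound inhibition of the preformed complex between 50 nM HP1-beta and 50 nM biotinylated H3K9me3 peptide was read by AlphaScreen. Buffer was PBS pH 7.4 with 0.01% Tween-20. Incubations ran 30 min at room temperature, with 10 ug/mL donor/acceptor beads.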
PLK1 PBD block: qHTS for Inhibitors of PLK1-PDB (polo-like kinase 1 - polo-box domain): Primary Screen; Potency, µM, without a hit: max response, negative = inhibition, hits mostly inhibitors; Plk1 PBD binding of FITC phosphopeptide, fluorescence polarization; 360,000 tested, 2.8% active; Serine/threonine-protein kinase PLK1 (Homo sapiens), P53350; note: series mostly up to about 57 µM; % is set by controls: 0 for no effect and ±100 for the full control effect; nearly all actives have a fitted effect of over 65% in size
G9a block: qHTS Assay for Inhibitors of Histone Lysine Methyltransferase G9a; Histone-lysine N-methyltransferase EHMT2 (Homo sapiens), Q96KQ7; G9a H3K9 monomethylation, AlphaScreen, 2 h; AID 504332, 2011; Potency, µM (titrated, usually from 102 µM), inactives show top-dose activity, negative = inhibition, usual class: inhibitors; 350,000 tested, 8.8% active; note: % is set by controls: 0 for no effect and ±100 for the full control effect; nearly all actives have a fitted effect of over 75% in size
Target sequence (Q96KQ7 913-1193 limits assumed): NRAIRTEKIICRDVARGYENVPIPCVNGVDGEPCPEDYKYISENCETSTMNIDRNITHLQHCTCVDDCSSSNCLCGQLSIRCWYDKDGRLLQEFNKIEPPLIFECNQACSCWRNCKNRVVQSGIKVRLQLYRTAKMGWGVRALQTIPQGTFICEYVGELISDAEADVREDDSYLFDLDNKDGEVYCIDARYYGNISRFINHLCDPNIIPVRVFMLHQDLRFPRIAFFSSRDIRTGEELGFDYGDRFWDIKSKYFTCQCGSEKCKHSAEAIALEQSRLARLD
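G9a (20 nM) preincubated 15 min RT with compounds, then 500 nM biotinylated H3K9 peptide and 20 uM SAM added; 2 h RT reaction. Monomethyl-H3K9 product detected by AlphaScreen with anti-H3K9me1 antibody, streptavidin donor and anti-rabbit IgG acceptor beads.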
* marks the source's active call; other numbers are inactive results; ? = inconclusive; . = no result given; [ ] = another dose, or the depositor's remark. Compounds with a hit are over-represented: about 11% of the library has one in this group of screens. Calls come from the whole dose curve; as a rule, active = well fitted curve in the direction sought with a large enough effect; inconclusive = small, poorly fitted or top-dose-only effect, or another doubt; inactive = no such curve, though single readings can be large; an effect the other way counts as inactive or inconclusive. Potency is the fitted concentration of half-maximal effect.

SMILES	BAZ2B inh	VDR inhibitor	JMJD2A Tudor	HP1b chromo inh	PLK1 PBD block	G9a block
CSc1ccccc1C(=O)C1CCCN(Cc2cnn(-c3ccccc3)c2)C1 (stereo unspecified)	-37%	-13%	?	-10%	-4%	?
O=C(CCNS(=O)(=O)c1ccccc1)N1CCC(Cc2ccccc2)CC1	-4%	-6%	-3%	41%	2%	24%
CCC(=O)c1ccc(OCC(=O)Nc2nc(C)cs2)cc1	.	-3%	-14%	25%	1%	.
COc1cc(C(=O)NC(C)CCn2cccn2)ccc1OC1CCN(C(C)=O)CC1 (stereo unspecified)	1%	-6%	-5%	25%	-1%	77%
CCC(C(=O)NCc1ccc2c(c1)CCN2C(=O)c1ccc(F)cc1)c1ccccc1 (stereo unspecified)	-5%	4%	-16%	-1%	.	-1%[59 µM]
Nc1c(O)ccc2c1C(=O)c1ccccc1C2=O	25µM*	-22%	?	16µM*	-24%	2.5µM*
Cc1ccc(NC(=S)NCCc2ccccc2)nc1	-32%	-11%	-20%	22%	-2%	1.6µM*
Cc1cccc(N2CCN(c3ccc(N4C(=O)CCCC4=O)cc3[N+](=O)[O-])CC2)c1C	-8%	0%	-19%	-7%	10%	16%
O=C(O)C1Cc2ccccc2CN1S(=O)(=O)/C=C/c1ccccc1 (stereo unspecified)	79µM*	-9%	-15%	38%	-3%	14µM*
Cc1nn(Cc2ccccc2)c2c1C(c1cccc(Cl)c1)C(C#N)=C(N)O2 (stereo unspecified)	?	?	?	-21%	27µM*	50µM*
O=C(Nc1nc(-c2ccccn2)cs1)c1ccc(Br)s1	35µM*	-1%	?	23%	-3%	50µM*
O=C1CN(C(=O)COC(=O)/C=C/c2ccc(OC(F)F)cc2)c2ccccc2N1	-11%	0%	-4%[57.1 µM]	10%	-8%	-8%[59 µM]
CCOC(=O)C1=CC[C@]2(C)c3c(c4ccccc4n3C)C(=O)C1N2C	-2%	9%	0%	47%	-6%	10%[0.501 µM]
Cn1c(SCC(=O)NC2CC2)nnc1-c1ccccc1Cl	8%	-8%	-11%	-1%[57 µM]	27µM*	.
Cc1ccc(S(=O)(=O)N2[C@@H](c3ccc(C(C)(C)C)cc3)C(C(=O)O)=CC[C@H]2c2cccs2)cc1	.	-8%	-16%	14%	24µM*	.
Cc1ccc(NC(=S)Nc2ccc3nc(-c4ccccn4)c(-c4ccccn4)nc3c2)cc1C	?	-20%	?	-23%	-25%	7.9µM*
COc1ccccc1-c1c(C)nn2c(N3CCN(c4cccc(Cl)c4)CC3)cc(C)nc12	11%	3%	-4%	12%	.	11%[59 µM]
COC(=O)c1ccc(CN2CCCC(C(=O)c3ccccc3OC)C2)cc1 (stereo unspecified)	8%[0.457 µM]	-27%	-5%	47%	-1%	.
Cc1ccc(NC(=O)CCn2cnc3ccccc3c2=O)cc1Cl	0%	12%	3%	22%	-10%	-3%[59 µM]
Cc1coc(C)c1C(=O)CC1(O)C(=O)N(Cc2ccccc2)c2ccccc21 (stereo unspecified)	?	-23%	89µM*	?	27µM*	-39%[59 µM]
NCC(=O)N[C@@H](CCCN=C(N)N)C(=O)NCC(=O)N[C@@H](CC(=O)O)C(=O)N[C@@H](CC(N)=O)C(=O)N1CC[C@@H](C(=O)O)C1	.	-2%	.	.	.	8%[59 µM]
CN(C)c1ccc(CNc2ncc(Br)cc2Br)cc1	14µM*	8%	20µM*	-66%	1%	40µM*
COc1ccccc1-c1nc(C#N)c(N2CCN(C(=O)c3ccco3)CC2)o1	1%	-22%	-1%	23%	2%	51%
O=C1CCc2cc(S(=O)(=O)Nc3ccc4ncccc4c3)ccc2N1	.	.	-16%	.	.	.
Brc1cc2c(cc1-c1nc3ccccc3s1)OCO2	26%	0%	6%	-9%	?	40µM*
SMILES	BAZ2B inh	VDR inhibitor	JMJD2A Tudor	HP1b chromo inh	PLK1 PBD block	G9a block
CC(C)(C)C1CCc2c(sc(N)c2C(N)=O)C1 (stereo unspecified)	-20%	79µM*	-27%	13%	?	4µM*
Cc1ccc(-c2csc(NCCn3c(C(F)(F)F)nc4ccccc43)n2)cc1	-31%	3%	-17%	3%	-1%	?
O=C(CCCOc1ccc(Cl)cc1Cl)Nc1cccnc1	5%	11%	-16%	26%	-4%	45µM*
O=C(N/C(=C\c1ccco1)C(=O)N1CCCC1)c1ccccc1	-2%	-23%	-6%	13%	-12%	40µM*
CCOC(=O)c1cc(C)n(CC2CCC(C(=O)Nc3ccccc3OC)CC2)c1C (stereo unspecified)	-31%	20%	-34%	17%	.	?
CCN1C(=O)/C(=C/C2=Cc3ccccc3OC2C)SC1=S (stereo unspecified)	?	2%	?	?	4%	?
O=C1Nc2ccc(Br)cc2C1(O)c1ccc(F)cc1 (stereo unspecified)	1%	-16%	-18%	45%	-8%	-7%[2.33 µM]
COc1ccc2c(c1)c(=O)oc1cc(OC(C(=O)O)c3ccccc3)ccc12 (stereo unspecified)	-12%	-7%	-18%	15%	-6%	-8%
COC(=O)c1cc2c(s1)c1cnn(Cc3ccccc3F)c(=O)c1n2C	0%	.	.	.	.	?
O=C(CSc1ccccn1)Nc1ccc(Cl)cn1	27%	-21%	-17%	-5%	24µM*	20%
COc1cccc2c1C(=O)c1c(O)c3c(c(O)c1C2=O)C[C@@](O)(C(=O)CO)C[C@@H]3O[C@H]1C[C@H](N)[C@H](O)[C@H](C)O1	35µM*	-4%	-13%	16%	?	22µM*
CC(C(=O)N(C)C1CCS(=O)(=O)C1)N1C(=O)/C(=C/c2ccc(F)cc2)SC1=S (stereo unspecified)	?	79µM*	-32%	-14%	?	?
O=C(CCCC(=O)c1ccccc1)Nc1ccc(F)cc1	-1%	-1%	-16%	1%	-4%	-2%[12.7 µM]
COc1cccc(CNC(=O)CCCCCn2c(=O)[nH]c3cc(OC)c(OC)cc3c2=O)c1	4%	3%	-20%	29%	.	-1%[59 µM]
CCOC(=O)C1=CCN(S(=O)(=O)c2ccc(C)cc2)C1c1ccc(Cl)cc1 (stereo unspecified)	.	.	.	.	-11%	.
Cc1cc(C)nc(NC(=O)C(C)C)n1	5%	12%	4%	38%	0%	17%[2.33 µM]
COc1cc(/C=c2/sc3nc(-c4ccccc4)c(-c4ccccc4)n3c2=O)cc(OC)c1OC	-36%	-5%	-17%	-8%	1%	?
O=c1c2ccccc2nc(/C=C/c2cccnc2)n1CCc1ccccc1	35µM*	-10%	18µM*	-23%	5%	50µM*

Screening results: PubChem BioAssay, National Center for Advancing Translational Sciences (NCATS)
